# In all, about 310,000 compounds went through this assay and about 14,000 (4.5%) showed an effect of 50% or more. The effect is printed as a negative number. The sample holds strong results, similar compounds and a random draw of the others, so the mix is not that of the screen.
# Biological target: human ether-à-go-go-related gene (hERG) potassium channel (human, UniProt Q12809)
# Test: primary screen, population patch clamp on CHO cells stably expressing hERG; higher = less effect of the substance
# 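Note: peak tail current of the secondary pulse compared with the same well before compound.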
# Chain of human ether-à-go-go-related gene (hERG) potassium channel (Q12809 whole entry, looked up): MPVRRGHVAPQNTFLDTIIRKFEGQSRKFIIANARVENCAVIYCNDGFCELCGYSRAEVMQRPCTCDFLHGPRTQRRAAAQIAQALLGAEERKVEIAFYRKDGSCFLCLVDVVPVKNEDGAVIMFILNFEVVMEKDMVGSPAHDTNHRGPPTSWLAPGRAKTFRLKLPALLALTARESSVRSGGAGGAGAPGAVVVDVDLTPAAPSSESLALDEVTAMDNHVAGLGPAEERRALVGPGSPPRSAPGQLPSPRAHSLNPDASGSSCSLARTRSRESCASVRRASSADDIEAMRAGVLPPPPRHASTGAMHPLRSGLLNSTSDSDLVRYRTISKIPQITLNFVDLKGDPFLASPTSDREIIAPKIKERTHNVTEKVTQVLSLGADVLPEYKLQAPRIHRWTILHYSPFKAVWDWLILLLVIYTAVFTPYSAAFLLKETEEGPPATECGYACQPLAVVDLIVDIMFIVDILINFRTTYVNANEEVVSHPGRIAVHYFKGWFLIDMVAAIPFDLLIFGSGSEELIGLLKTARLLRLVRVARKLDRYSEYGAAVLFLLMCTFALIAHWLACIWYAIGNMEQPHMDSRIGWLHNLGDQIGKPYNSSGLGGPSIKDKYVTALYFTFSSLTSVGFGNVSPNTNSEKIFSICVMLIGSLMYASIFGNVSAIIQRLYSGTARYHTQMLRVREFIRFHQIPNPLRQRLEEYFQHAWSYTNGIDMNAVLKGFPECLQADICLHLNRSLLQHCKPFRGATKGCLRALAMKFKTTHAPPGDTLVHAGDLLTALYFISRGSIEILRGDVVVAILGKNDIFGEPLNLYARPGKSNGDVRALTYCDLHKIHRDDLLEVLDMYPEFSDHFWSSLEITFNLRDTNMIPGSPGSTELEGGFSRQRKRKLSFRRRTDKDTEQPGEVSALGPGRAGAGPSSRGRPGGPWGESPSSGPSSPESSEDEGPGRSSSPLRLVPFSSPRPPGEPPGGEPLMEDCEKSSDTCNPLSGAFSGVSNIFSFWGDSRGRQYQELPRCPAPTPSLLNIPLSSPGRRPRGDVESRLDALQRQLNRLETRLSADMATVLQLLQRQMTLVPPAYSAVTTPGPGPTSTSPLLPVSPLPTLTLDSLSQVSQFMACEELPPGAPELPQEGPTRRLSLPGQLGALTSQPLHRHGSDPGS
row,Structure (SMILES),"hERG current change (%, negative = inhibition) at 10uM"
1,Cc1ccc(S(=O)(=O)N2CCN(C(=O)c3ccco3)CC2)c(C)c1,-7.22%
2,Cc1ccc(-c2c[n+](CC(=O)OCc3ccccc3)c3n2CCC3)cc1.[Br-],-56.3%
3,O=C(c1cc(Cl)ccc1Cl)N1CCOCC1,8%
4,O=C1c2cccnc2C(=O)N1Cc1ccc(S(=O)(=O)NCc2ccco2)s1,16.2%
5,CCc1ccc(C(=O)NNC(=O)c2ccc3c(=O)n4c(nc3c2)CCC4)cc1,5.5%
6,COc1ccc(NC(=O)CN(C)C(=O)c2cn(-c3ccccc3)nc2-c2cccnc2)cc1,-24.2%
7,COC(=O)CCCC(=O)N1CCC(CO)(CCc2ccccc2)CC1,-23.8%
8,CN(Cc1ccc(F)cc1)C(=O)c1cccc(S(=O)(=O)N2CCN(c3ccc(F)cc3)CC2)c1,-34.6%
9,CN(C)S(=O)(=O)c1ccc(N2CCCC2)c(C(=O)NC2CCC(O)CC2)c1 (stereo not shown),13.2%
10,CN1CCN(S(=O)(=O)c2ccc(NC(=O)c3ccccc3Cl)cc2)CC1,8.9%
11,CCNc1nc(NCC)nc(N/N=C/c2ccccc2)n1,4.81%
12,COc1ccc2c(c1OC)CN(C)CCc1cc3c(cc1C(=O)C2)OCO3,-81%
13,O=C(O)c1ccc(/C=N/Nc2nc(N3CCCCC3)nc(N3CCCCC3)n2)cc1,18.4%
14,CCC1=C(OC(=O)N(CC)CC)N2C(=O)OC(=NCCc3c[nH]c4ccccc34)[C@]2(C)[C@H]2C1=CC[C@H]1C(=O)N(CC)C(=O)[C@H]12,-9.68%
15,C=C(C)C1CC=C(C)/C(=N/NC(=O)COc2cccc3ccccc23)C1 (stereo not shown),10.9%
16,CNC(=O)NC(=O)COC(=O)c1ccc(-n2c(C)ccc2C)cc1,-7.41%
17,O=C(Nc1nc2ccccc2s1)C1CCN(S(=O)(=O)c2cc([N+](=O)[O-])ccc2Cl)CC1,10.4%
18,CC1CC(C)CN(CCCNC(=O)CN2C(=O)CSc3ccc(S(=O)(=O)N4CCCCC4)cc32)C1 (stereo not shown),-50.2%
19,O=C(Nc1ccc2[nH]c(=O)[nH]c2c1)C(F)(F)F,14.9%
20,COc1ccc(Cn2nnnc2C(c2ccccn2)N2CCN(c3cc(Cl)ccc3C)CC2)cc1 (stereo not shown),-9.87%
21,CNc1nc(SC(C)C(=O)Nc2ccc(Cl)c(Cl)c2)nc(N2CCOCC2)n1 (stereo not shown),19.6%
22,CCOc1ccc(C2C3=C(CC(C)(C)CC3=O)N(CC(=O)O)C3=C2C(=O)CC(C)(C)C3)cc1OCC,5.47%
23,COc1ccccc1N1CCN(C2CCCN(C(=O)c3cc(C)oc3C)C2)CC1 (stereo not shown),-3.28%
24,CCn1c(=O)cc(OCC(=O)NCc2ccco2)c2ccccc21,0.766%

row,Structure (SMILES),"hERG current change (%, negative = inhibition) at 10uM"
1,Cc1c(C(=O)NCc2ccccc2)oc2ccc(S(=O)(=O)N3CCCC3)cc12,2.65%
2,CC(=O)c1c(NCCc2ccccc2)nc(=S)n(-c2ccccc2)c1C,7.04%
3,Cc1cccc(Nc2nc(N)nc(CN3CCN(Cc4ccc5c(c4)OCO5)CC3)n2)c1,-75.2%
4,Cl.Oc1ccc(C2=CSC3=NCCN23)cc1O,-1.2%
5,CC(CN1CCC(O)CC1)c1ccccc1 (stereo not shown),10.6%
6,CC(C)N1CCc2c(sc(NC(=O)CCS(=O)(=O)c3ccccc3)c2C(N)=O)C1.Cl,-26%
7,Cc1ccc(C)c(-n2cc(CNC(C)Cn3cncn3)c(-c3ccccc3)n2)c1 (stereo not shown),-45.6%
8,O=C(COc1ncnc2sccc12)Nc1cccc(S(=O)(=O)N2CCOCC2)c1,-2.77%
9,CCOC(=O)C(=O)Nc1nnc(CCc2ccccc2)s1,6.37%
10,CC(=O)Nc1ccc(N/C=C/C(=O)c2ccco2)cc1,1.94%
11,CCCCN(C)C(=O)C1CCN(c2ccc(S(=O)(=O)N3CCOCC3)cc2[N+](=O)[O-])CC1,-53.9%
12,CC(=O)Oc1ccc(-c2cccc(C(=O)N(C)c3ccc(O)cc3)c2)cc1,-17.8%
13,COc1cccc(OCCCN2CCCCCC2)c1.O=C(O)C(=O)O,-37.8%
14,CC(O)CNc1nc2c(c(=O)n(Cc3ccc(Cl)c(Cl)c3)c(=O)n2C)n1C (stereo not shown),-17.3%
15,Cc1cccc(C(=O)Nc2ccc(C(=O)Nc3ccc(O)cc3)cc2)c1,12.5%
16,O=C(O)C(=O)O.O=[N+]([O-])c1ccc(S(=O)(=O)N2CCN(Cc3c[nH]c4ccccc34)CC2)cc1,-54.5%
17,Cc1oc(C2CC2)cc1C(=O)O,-9.52%
18,Cc1c(O)ccc2cc(S(=O)(=O)c3ccccc3)c(=O)oc12,13.8%
19,Cc1cc(C)n2nc(SCc3nnc(SCc4ccccc4C)s3)nc2n1,-64.9%
20,COc1ccccc1P(=O)(c1ccccc1)c1ccccc1,15.1%
21,O=C(c1ccco1)N1CCc2ccccc21,-3.68%
22,CC1CN(CCc2ccccc2)c2nc3c(c(=O)[nH]c(=O)n3C)n2C1 (stereo not shown),-35.9%
23,Cc1cc(C(=O)CN2CCCC2)c(C)n1-c1ccc(Cl)cc1,7.43%
24,CNCC1(c2ccccc2)CCCC1.Cl,15.1%

row,Structure (SMILES),"hERG current change (%, negative = inhibition) at 10uM"
1,O=C(COC(=O)Cc1ccc(F)cc1)NC1CCCC1,4.84%
2,O=C(CN1C(=O)C2C3C=CC(C3)C2C1=O)NC1CCCc2ccccc21 (stereo not shown),-2.95%
3,COC(=O)c1ccc(Nc2nc(C)cc(C)n2)cc1,10.9%
4,OC(CNCc1ccc2c(c1)OCO2)COc1ccc(F)cc1 (stereo not shown),-55.7%
5,COc1cc(OC)cc(C(=O)Nc2ccc(CN3CCCCC3)cc2)c1,-14.7%
6,COc1ccc(S(=O)(=O)Nc2ccc3c(c2)OCO3)cc1OC,21.7%
7,CCOC(=O)N1CCN(C(=O)CN(C2CCCCC2)S(=O)(=O)c2ccc(Cl)cc2)CC1,-47.8%
8,Cc1cccc(C)c1NC(=O)CN(C)S(=O)(=O)c1ccc(-c2ccc(=O)[nH]n2)s1,-51.7%
9,CCOC(=O)C1(CCCc2ccccc2)CCN(C(=O)CCc2cnn(C)c2)CC1,-74.2%
10,Cc1ccc(C)c(N2CCN(S(=O)(=O)c3ccc4c(c3)OCCO4)CC2)c1,3.7%
11,CC(C)C(C(=O)NC(C)(C)C)N(CCN1CCOCC1)C(=O)CNS(=O)(=O)c1ccccc1 (stereo not shown),0.875%
12,c1ccc(-n2c(Sc3cnccn3)nnc2-c2cccs2)cc1,-33.3%
13,CS(=O)(=O)N(CC(=O)NCc1cccnc1)Cc1ccc(Cl)cc1,-30.1%
14,Cc1cc(C)c2c(c1)/C(=N/NS(=O)(=O)c1ccccc1)CCC2,7.48%
15,OCCOCCn1c(C(CO)Nc2nc(-c3cccc(Br)c3)cs2)nc2ccccc21 (stereo not shown),-12.5%
16,C=C(C)Cn1c(N(CCO)Cc2ccccc2)nc2c1c(=O)[nH]c(=O)n2C,-2.53%
17,COCCNS(=O)(=O)c1ccc(SC)cc1,10.2%
18,CN1CCN(c2nc(Nc3ccccc3)nc(N)c2[N+](=O)[O-])CC1,-40.6%
19,COc1cccc(/C=N/NC(=O)c2cccc([N+](=O)[O-])c2)c1OS(=O)(=O)c1ccccc1,-16.2%
20,O=C(c1ccc(CS(=O)c2cccc(Cl)c2)o1)N1CCOCC1 (stereo not shown),10.8%
21,CCn1c(SCC(=O)NCCc2ccccc2)nc2c(c1=O)SC(C)C2 (stereo not shown),5.03%
22,Cc1ccc(Cl)cc1NC(=O)COC(=O)C1CCCC1,-75.8%
23,COc1ccc(NC(=O)C2CCC(CNS(=O)(=O)c3csc(C(N)=O)c3)CC2)cc1OC (stereo not shown),15.3%
24,CCn1c(O)c(N=NC(=O)c2cccnc2)c2cc(Br)ccc21,-2.17%

row,Structure (SMILES),"hERG current change (%, negative = inhibition) at 10uM"
1,CCN(CC)S(=O)(=O)c1cccc(NC(=O)c2ccc(C#N)cc2)c1,-35%
2,CCCCCCn1c(N2CCCC2)nc2c1c(=O)n(C)c(=O)n2C,-1.96%
3,Cc1cc(C)c(CN2CCCC(CNC(=O)c3ccc(F)cc3)C2)c(-n2cccn2)c1 (stereo not shown),-75.6%
4,Cc1ccc(NN2C(=O)C=CC2=O)cc1,0.632%
5,CC1CCCCN1C(=S)NC(=O)c1cc(Br)ccc1Cl (stereo not shown),4.09%
6,CC(=O)c1cc(F)c(N2CCN(C(=O)COc3ccccc3F)CC2)cc1C,-7.84%
7,Cc1cc(OCC(=O)NCc2ccccn2)cc(C)c1Br,-69.4%
8,COc1ccc(N2CCN(S(=O)(=O)CCNC(=O)c3ccc(Br)o3)CC2)cc1,10.6%
9,COc1ccc(CCNC(=O)c2cc(-c3ccccn3)nc3c(Cl)cccc23)cc1OC,10.5%
10,Cc1cc(C(=O)CN2C(=O)NC3(CCCCC3)C2=O)c(C)n1-c1ccc2c(c1)OCO2,-56.4%
11,Cl.NCCSC1CC(=O)N(Cc2ccc(F)cc2)C1=O (stereo not shown),-20.4%
12,CC(NC(=O)C12CC3CC(C1)CC(n1cncn1)(C3)C2)C12CC3CC(CC(C3)C1)C2 (stereo not shown),-61.9%
13,CC1CC(C)CN(Cc2nc(N)nc(Nc3ccccc3)n2)C1 (stereo not shown),-64.8%
14,Fc1ccc(CSc2ccc3nnc(-c4ccccn4)n3n2)cc1,-87.6%
15,O=C(N/N=C/c1cn(-c2ccccc2)nc1-c1cccnc1)c1ccc(F)cc1,-41.3%
16,O=C(CN1C(=O)NC(c2ccccc2)(c2ccccc2)C1=O)N1CCOCC1,0.969%
17,CNc1nc(-c2c(C)n(C)c3ccc(OC)cc23)cs1,19.2%
18,O=C(c1cccc(C(=O)N2CCN(c3ccccc3)CC2)c1)N1CCN(c2ccccc2)CC1,-41.7%
19,COc1ccccc1N1CCN(Cc2ccc(Cl)cc2Cl)CC1,-12.7%
20,COC(=O)C1=C(C(=O)OC)[C@@H]2N(C)c3ccc(OC)cc3[C@@]23C[C@@H](C(=O)OC)N(C(=O)CC(C)C)C3=N1,-14.9%
21,COc1ccccc1N1CCN(C(=O)CCc2nnc3ccc(N4CCC(C)CC4)nn23)CC1,-33.5%
22,CCN1CCN(c2ncnc3scc(-c4ccc(C)c(C)c4)c23)CC1,-76.4%

# From PMC4336329 (PLoS ONE, 2015)
